Most compounds without a hit are left out; they make up all but 4.3% or so of the library.
GLP-1R agonist – GLP-1 receptor (human) agonism | HEK293 GLP-1R CRE-luciferase, luminescence, 4-6 h; cells express a hypersensitive GLP-1R form | 380,000 compounds, 0.007% hits | P43220 | Potency, µM (titrated, usually from 45.6 µM), for the others: at the highest dose activation, usual class: activators; further: potency means the concentration at half of the fitted maximal effect; % of control where 0% means no effect
Target sequence (P43220 whole entry, looked up): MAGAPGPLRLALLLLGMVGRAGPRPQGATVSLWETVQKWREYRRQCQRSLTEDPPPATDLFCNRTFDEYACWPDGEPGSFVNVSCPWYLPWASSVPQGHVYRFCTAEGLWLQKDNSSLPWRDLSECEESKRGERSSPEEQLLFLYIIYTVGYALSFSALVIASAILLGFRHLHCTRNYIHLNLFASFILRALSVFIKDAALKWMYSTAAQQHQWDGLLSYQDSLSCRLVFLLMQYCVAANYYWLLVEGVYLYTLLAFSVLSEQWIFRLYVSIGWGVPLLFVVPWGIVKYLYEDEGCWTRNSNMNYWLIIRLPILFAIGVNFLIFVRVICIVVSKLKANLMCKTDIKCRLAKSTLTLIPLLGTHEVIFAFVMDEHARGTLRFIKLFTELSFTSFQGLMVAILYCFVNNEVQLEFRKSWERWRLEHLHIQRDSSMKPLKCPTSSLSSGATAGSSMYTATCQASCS
DRD3 antagonist – blocks the human D3 dopamine receptor; P35462; D3R cells, DiscoveRx beta-arrestin luminescence, antagonist mode; hits give low values; max response, negative = inhibition, %; 360,000 compounds, 2.5% hits; in the data active means max response below about -50%; inconclusive means no clear call, values can overlap the other calls; further: on the % scale 0 is the no-effect control and ±100 the full control effect
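Cells expressing the human receptor were seeded at 1500 cells/well, incubated overnight at 37 degrees C in 5% CO2, then exposed to library compounds with dopamine controls for 90 minutes at 37 degrees C before luminescent detection.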
DRD3 agonist – agonists of human D3 dopamine receptor; P35462; D3R DiscoveRx beta-arrestin cells, luminescence, 90 min; max activation, %; 410,000 compounds, 0.58% hits; AID 652048; in the data active means max activation above about 30%; further: 0% is about no effect
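Agonist-mode cell screen: cells plated at 1500/well and incubated overnight at 37 °C, then exposed to library compounds for 90 min at 37 °C. Detection reagent was added for 30–60 min at room temperature, and luminescence was read.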
GLP1R inv ag – GLP-1 receptor (human) inverse agonism. P43220. HEK293 GLP-1R CRE-luciferase, luminescence, 24 h; GLP-1R form is constitutively active. Potency, µM (series often up to 38.3 µM), for inactives: top-dose activity change, negative = inhibition, actives largely listed as inhibitors. 410,000 compounds, 1.6% hits; further: potency means the concentration at half of the fitted maximal effect; on the % scale 0 is the no-effect control and ±100 the full control effect; nearly all actives have a fitted effect of over 55% in size
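Inverse agonism was detected as reduced cAMP-driven luciferase luminescence after 24 h compound treatment. The cells were HEK293 clones expressing constitutively active human GLP-1R with the reporter. Reporter-only and GPR119 cell lines served as counterscreen controls.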
Numbers without * were called inactive. Unless noted, the call rests on the fitted dose curve; in most records, active means well fitted curve in the direction sought with a large enough effect; inconclusive means small, poorly fitted or top-dose-only effect, or another doubt; inactive means no such curve, though single readings can be large; an effect the other way counts as inactive or inconclusive.

What do the screens show for `CC[C@@]12C(=O)N(c3cccc(F)c3)C(=O)N1[C@H](c1ccc(F)cc1)[C@@H]1C(=O)N(C3CCCCC3)C(=O)[C@@H]12`?
GLP-1R agonist: -3%; DRD3 antagonist: -15; DRD3 agonist: 3; GLP1R inv ag: inconclusive

How did CCCn1c(Sc2nc3c(c(=O)[nH]c(=O)n3C)n2CCC)nc2c1c(=O)[nH]c(=O)n2C do in these assays?
GLP-1R agonist: -1%; DRD3 antagonist: -57*; DRD3 agonist: 0; GLP1R inv ag: 9%

How did CCOc1ccc(C(c2c(O)cc(C)n(CCOC)c2=O)N2CCC(C)CC2)cc1 (centres undefined) do in these assays?
DRD3 agonist: -17; GLP1R inv ag: 10%

Results for Cn1c(SCC(=O)NNC(=O)Nc2ccc(Cl)cc2)nnc1-c1ccccc1 ?
GLP-1R agonist: 7%; DRD3 antagonist: 1; DRD3 agonist: -11; GLP1R inv ag: -6%

How did S=C(c1ccc2c(c1)OCO2)N1CCOCC1 do in these assays?
GLP-1R agonist: -1%; DRD3 antagonist: 7; DRD3 agonist: -4; GLP1R inv ag: 4%

How did Cc1cc(N/N=C/c2ccccc2[N+](=O)[O-])nc(-n2nc(C)cc2C)n1 do in these assays?
GLP-1R agonist: 4%; DRD3 antagonist: inconclusive; DRD3 agonist: -25; GLP1R inv ag: 2.5µM*

Results for Cc1cccc(N2C(=O)N(c3ccccc3C)C3CS(=O)(=O)CC32)c1 (centres undefined) ?
GLP-1R agonist: 3%; DRD3 antagonist: -53*; DRD3 agonist: -9; GLP1R inv ag: 1%

How did CCN(CC)CCNc1ccc(CO)c2sc3ccccc3c(=O)c12 do in these assays?
GLP-1R agonist: -6%; DRD3 antagonist: -63*; DRD3 agonist: -48; GLP1R inv ag: inconclusive

How did O=C(NCC(c1cccs1)N1CCOCC1)c1cn(-c2ccccc2)nc1-c1ccccc1 (centres undefined) do in these assays?
GLP-1R agonist: 3%; DRD3 antagonist: 1; DRD3 agonist: -7; GLP1R inv ag: 10µM*

How did COc1cc(/C=C2\SC(=S)N(NC(=O)c3ccccc3O)C2=O)ccc1O do in these assays?
GLP-1R agonist: 11%; DRD3 antagonist: -16; DRD3 agonist: -3; GLP1R inv ag: -1%

How did OC[C@H]1O[C@@](CO)(O[C@H]2O[C@H](CO)[C@@H](O)[C@H](O)[C@H]2O)[C@@H](O)[C@@H]1O do in these assays?
GLP-1R agonist: 2%; DRD3 agonist: 6

What do the screens show for `CC(=O)O[C@@H]1CC2CCC1(C)C2(C)C` (some centres undefined)?
DRD3 agonist: 8

How did O=C(c1cnc(N2CCN(c3ccccn3)CC2)c2ccccc12)N1CCN(c2cccc(Cl)c2)CC1 do in these assays?
GLP-1R agonist: 2%; DRD3 antagonist: 26; DRD3 agonist: 25; GLP1R inv ag: 2.2µM*

How did Cc1ccc(NC(=O)c2nnn(CC(=O)Nc3ccc4c(c3)OCO4)c2N)cc1C do in these assays?
GLP-1R agonist: -2%; DRD3 antagonist: -11; DRD3 agonist: -2; GLP1R inv ag: -11%

What do the screens show for `Cc1ccc(C)c(N2CCN(C(=O)c3cc(S(=O)(=O)N4CCC(C)CC4)cn3C)CC2)c1`?
GLP-1R agonist: -1%; DRD3 agonist: 2; GLP1R inv ag: 3%

Results for CN(CCc1ccccn1)Cc1ccc(Cl)cc1Cl ?
GLP-1R agonist: -2%; DRD3 antagonist: -70*; DRD3 agonist: -41; GLP1R inv ag: -10%

Results for O=C(COc1ccc2ccccc2c1CN1CCOCC1)N1CCc2ccccc21 ?
GLP-1R agonist: 5%; DRD3 antagonist: -69*; DRD3 agonist: -9; GLP1R inv ag: inconclusive

Results for O=C(CN1CCCC1)Nc1ccc(Br)cc1 ?
GLP-1R agonist: -6%; DRD3 antagonist: -17; DRD3 agonist: -1; GLP1R inv ag: 15%

What do the screens show for `c1ccc2nc(N3CCN(Cc4ccc5c(c4)OCO5)CC3)cnc2c1`?
GLP-1R agonist: 12%; DRD3 antagonist: inconclusive; DRD3 agonist: -12; GLP1R inv ag: inconclusive

What do the screens show for `O=C(NCc1cccc(Cl)c1)c1cnc(N2CCCCC2)c2ccccc12`?
DRD3 agonist: 1; GLP1R inv ag: -64%

What do the screens show for `COc1ccc(OC(C)C(=O)NCCC2=CCCCC2)cc1` (centres undefined)?
GLP-1R agonist: 25%; DRD3 antagonist: -7; DRD3 agonist: 2; GLP1R inv ag: 11µM*

How did CN1C(C(=O)NC(C)(C)C)=CC(c2ccc3c(c2)OCO3)=NS1(=O)=O do in these assays?
DRD3 agonist: 3; GLP1R inv ag: 4%

How did Cc1ccc(-n2ncc3c(N4CCN(c5ccccc5)CC4)ncnc32)c(C)c1 do in these assays?
GLP-1R agonist: -8%; DRD3 antagonist: 33; DRD3 agonist: 36*; GLP1R inv ag: -10%

Results for O=C(CN1CCN(CC(=O)Nc2ccccc2F)CC1)Nc1ccc(Cl)c(C(F)(F)F)c1 ?
DRD3 agonist: -13; GLP1R inv ag: inconclusive

How did O=C(/C=C/c1ccc2c(c1)OCO2)NCCSCc1ccc(Cl)cc1 do in these assays?
GLP-1R agonist: 10%; DRD3 antagonist: 6; DRD3 agonist: -7; GLP1R inv ag: 5µM*

Results for CCN(c1ccccc1)S(=O)(=O)c1ccc(Cl)c(NC(=O)CN2CCCCCC2)c1 ?
GLP-1R agonist: 21%; DRD3 antagonist: -25; DRD3 agonist: -16; GLP1R inv ag: 1.6µM*

How did Cc1nn(C(=O)c2ccccc2)c(C)c1Sc1ccc(Cl)cc1 do in these assays?
DRD3 agonist: -2; GLP1R inv ag: inconclusive

What do the screens show for `Cc1cccc(C(=O)O[C@@H]2[C@H](Cc3ccccc3)NS(=O)(=O)[C@H]3C[C@@H]4C=C[C@]23O4)c1`?
GLP-1R agonist: -3%; DRD3 antagonist: -6; DRD3 agonist: 52*; GLP1R inv ag: -27%

Results for COc1ccccc1N1CCN(C(=O)c2ccc(CN3CCc4ccccc4C3)cc2)CC1 ?
GLP-1R agonist: -12%; DRD3 antagonist: -67*; DRD3 agonist: -5; GLP1R inv ag: 0%

What do the screens show for `Cc1cccc(NC(=O)CCCn2c(=S)[nH]c3ccccc3c2=O)c1`?
GLP-1R agonist: 4%; DRD3 antagonist: -17; DRD3 agonist: 47*; GLP1R inv ag: -27%

Results for O=C(COc1ccccc1Cl)N1CCc2ccccc21 ?
GLP-1R agonist: 15%; DRD3 antagonist: 8; DRD3 agonist: -10; GLP1R inv ag: inconclusive

Results for CCC(C)NC(=O)c1cccc(NC(=O)c2nsc3ccccc23)c1 (centres undefined) ?
DRD3 agonist: -5; GLP1R inv ag: 4%

Results for COc1ccc(Cl)cc1NC(=O)C1Cc2cc(S(=O)(=O)N3CCCC3)ccc2N1C(C)=O (centres undefined) ?
GLP-1R agonist: 3%; DRD3 antagonist: -11; DRD3 agonist: -9; GLP1R inv ag: inconclusive

High-throughput results deposited in PubChem BioAssay by National Center for Advancing Translational Sciences (NCATS).
